What was measured:
Assay in all cases: PBM binding z-score (relative to random genomic background probes); higher = stronger binding; sequences stand for … in GC…GCGATTGACAGCGTAGAATGAAGG
[1] = tested on: PPARg:RXRa IVT, anti-PPARg (NR concentration 270 nM, RXRa partner concentration 90 nM)
How it was run: (§1)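 Regression normalization was applied to scanned fluorescence from custom Agilent 4×180K protein-binding microarrays. Before scanning, arrays were incubated 1 h with ligand-free nuclear receptor dimers, and binding was detected with antibodies against each partner (one per run). Binding z-scores use the random background probes as reference.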

[2] = tested on: PPARg DBDmut:RXRa IVT, anti-PPARg (DBD mutation: PPARg1 K132A/R137A, NR concentration 270 nM, RXRa partner concentration 90 nM)
How it was run: as §1

[3] = tested on: PPARg DBDmut IVT, anti-PPARg (DBD mutation: PPARg1 K132A/R137A, NR concentration 270 nM)
How it was run: as §1

[4] = tested on: PPARg homodimer (NR concentration 180 nM)
How it was run: as §1

[5] = tested on: PXR:RXRa (NR concentration 270 nM, RXRa partner concentration 90 nM)
How it was run: as §1

[6] = tested on: PXR homodimer (NR concentration 270 nM)
How it was run: as §1

[7] = tested on: RARa:RXR (NR concentration 270 nM, RXRa partner concentration 90 nM)
How it was run: as §1

[8] = tested on: RARa homodimer (NR concentration 270 nM)
How it was run: as §1

[9] = tested on: RARb:RXRa (NR concentration 270 nM, RXRa partner concentration 90 nM)
How it was run: as §1

[10] = tested on: RARb homodimer (NR concentration 270 nM)
How it was run: as §1

Row | Sequence | PBM binding z-score [1] | PBM binding z-score [2] | PBM binding z-score [3] | PBM binding z-score [4] | PBM binding z-score [5] | PBM binding z-score [6] | PBM binding z-score [7] | PBM binding z-score [8] | PBM binding z-score [9] | PBM binding z-score [10]
1 | ACTAGTTGGTCAGCTGAGGTCACACCCAATTCGG | 2.55 | 1.1 | 0.595 | 2.35 | 5.14 | 1.25 | 4.27 | 0.354 | 3.57 | 4.33
2 | ACTTACGGGTCTACGAGGTTATAGCACGCGTATA | 0.458 | 0.196 | 0.723 | 0.507 | 1.03 | 0.544 | 1.28 | 0.676 | 0.688 | 0.753
3 | AGTCAAACTTCAGGACGAGGTAACGTAAAGCACG | 0.278 | 0.625 | 0.0207 | 0.24 | -0.409 | -0.112 | 0.165 | 0.202 | 0.545 | 0.304
4 | AGAATGAGGTCACCAAAGATCAGGGAAACGCTTG | 7.35 | 1.62 | 0.808 | 3.69 | 5.47 | 1.12 | 5.82 | 1.69 | 5.43 | 4.08
5 | TCTAGTTGGTCACGGAGGACACACACGACGGGTA | 2.32 | 1.35 | 1.02 | 0.981 | 0.558 | 0.193 | 0.682 | 0.611 | 2.19 | 2.13
6 | AATACGGGGTCACTAGGCCAGAGTAGGTACGAAT | 7.02 | 1.49 | 1.57 | 2.6 | 5.78 | 1.06 | 6.3 | 1.34 | 5.12 | 4.41
7 | TCTGCTAGGTCAACGTTGGTCAGCTAATCTGCTA | 4.38 | -0.219 | 0.673 | 0.191 | 1.56 | -0.62 | 2.22 | -1.27 | 4.03 | 3.31
8 | TCTAGTTGGTCACGGAGGGCACACACGACGGGTA | 2.85 | 0.649 | 0.752 | 1.2 | 1.11 | 0.255 | 1.01 | 0.42 | 2.35 | 2.28
9 | GGAACGAGGGCAAAGTTCATAGCATCTGTCGACG | 6.1 | 0.354 | -0.0901 | 3.42 | 5.81 | 4.46 | 6.65 | 0.559 | 4.01 | 3.75
10 | CCTCGGAGGACAACAGGAGGTCATAGCTGCCAGA | 0.613 | -0.597 | -1.12 | 1.63 | 3.72 | 1.1 | 3.52 | 0.48 | 2.93 | 3.71
11 | AGAATGAGGTCATTAAGATCAGGGAATTGCGGTC | 6.13 | 2.24 | 0.816 | 3.54 | 5.46 | 5.08 | 5.31 | 0.745 | 4.79 | 3.96
12 | AGAATGAGGTCAAGATCAGGGAAACAGAATACAT | 6.55 | 2.94 | 2.9 | 3.03 | 4.67 | 1.43 | 5.28 | 1.39 | 5.21 | 3.8
13 | CCTACTGGGCCAAAAAGGTCATTGATGCCGATAA | 3.76 | -0.582 | -0.854 | 3.07 | 4.63 | 3.96 | 4.97 | 0.857 | 3.97 | 4.43
14 | ATATGTAGTTTATCGGGTCATTCAGTTTGCGCAT | 3.77 | 1.29 | 1.84 | 1.72 | 3.46 | 7.31 | 3.03 | 1.18 | 2.26 | 2.91
15 | CGTCCAAGGTCATAGGGGGTCAGTGAAGACAGAT | 5.56 | 5.09 | 6.03 | 6.75 | 6.98 | 6.58 | 7.02 | 4.01 | 5.56 | 5.51
16 | TAGCCTAGGTCATACAGGGGCCAGTATAGAAAGC | 2.89 | 0.2 | -0.11 | 1.83 | 2.1 | -0.101 | 3.56 | 0.204 | 3.91 | 3.38
17 | AATACAGGGTCATCTTAGGCCAGAGTACGCACAG | 3.86 | 1.51 | 0.721 | 2.17 | 5.05 | 1 | 4.73 | 0.742 | 4.22 | 3.87
18 | ATCGAAAGGTCCACGAGGTGAGTATACACCGTTT | 0.791 | 0.466 | 0.248 | 0.167 | 0.264 | -0.268 | 0.714 | 0.24 | 1.66 | 1.2
19 | GCTAGTTGGTCAGTAAAAGGTGACACACCGGTCG | 1.63 | -1.22 | -1.06 | 0.86 | 0.431 | -0.523 | 1.07 | 0.0812 | 1.83 | 2.45
20 | ATTTGTAGGTTACATCCGGGTCATTCAGGCTATG | 6.29 | 3.31 | 2.1 | 3.38 | 4.12 | 4.01 | 4.19 | 2.72 | 2.77 | 3.43
21 | TATCAAAGTTCAAAGGTAACGTAAGTATCCACAC | 2.37 | 1.61 | 1.66 | 2.55 | 5.83 | 4.87 | 6.67 | 2.48 | 5.07 | 3.91
22 | CGCACTAGGTCATCCAGGACAGTGAATACATTGA | 8.07 | 2.66 | 1.65 | 1.92 | 1.97 | 0.888 | 2.65 | 0.479 | 3.88 | 3.11
23 | TAGCCTAGTTCATTCAGGGGCCAGTATAGAAAGC | 1.45 | -0.019 | 0.583 | 0.283 | 1.29 | 0.885 | 0.991 | -0.411 | 1.72 | 1.64
24 | TCTGCTAGGTCAACGATGGTCAGTTAATCTGCTA | 4.08 | 0.247 | 0.848 | 1.07 | 1.88 | -0.482 | 2.17 | -0.966 | 4.04 | 3.26

Row | Sequence | PBM binding z-score [1] | PBM binding z-score [2] | PBM binding z-score [3] | PBM binding z-score [4] | PBM binding z-score [5] | PBM binding z-score [6] | PBM binding z-score [7] | PBM binding z-score [8] | PBM binding z-score [9] | PBM binding z-score [10]
25 | GATACAGGGTCAGCTACAGGCCAGAGTATGGAAA | 2.25 | 0.112 | -0.146 | 1.47 | 2.17 | -0.273 | 3.3 | 0.244 | 4.02 | 2.99
26 | CAAACTAGGTCAAGGTCTAAGTCGGTTTGTGCCA | 8.57 | 4.39 | 3.12 | 2 | 1.67 | 0.201 | 2.3 | 0.357 | 4.24 | 3.49
27 | CCTACTGGGCCAAAGGTGATTGATTCCAATGCTC | 5.36 | 0.238 | 0.204 | 0.439 | 0.0253 | -0.311 | 0.327 | -0.309 | 0.815 | 0.601
28 | CGTCCAAGGTTAAGGTCAGTGAAAGAGACTCGAA | 2.04 | -0.847 | -0.494 | 3.1 | 2.73 | 1.01 | 3.56 | 0.781 | 4.16 | 3.58
29 | AGAATGGGGTTACCAAAGATCAGGGAAACGCTTG | 4.08 | 1.57 | 1.15 | 1.96 | 3.04 | 0.0687 | 3.76 | -0.368 | 2.18 | 1.08
30 | ATATGTAGGTTATCGGGTCATACAGTTTGCGCAT | 7.62 | 3.33 | 1.78 | 2.48 | 3.54 | 2.74 | 4 | 1.32 | 2.75 | 3.17
31 | TAGCCTAGGGCATTCAGGGGCCAGTATAGAAAGC | 0.75 | -0.631 | -1.01 | -0.114 | -0.0151 | -0.113 | 0.405 | -0.803 | 1.42 | 1.35
32 | AGTCAAAGTTGAGGACGAGGTAACGTAAAGCACG | 0.639 | 0.307 | -0.0552 | 0.137 | 0.261 | -0.0592 | 0.951 | 0.0325 | 1.46 | 1.01
33 | ATCGAAAGGTCGAAGGTGCGTATACCCACCCGAA | 1.39 | 0.552 | 0.658 | 0.794 | 2.17 | -0.19 | 3.01 | 0.303 | 3.68 | 2.42
34 | CCTTACGGGTCCCTCCAGGTTATAGCATCGGAGT | -0.601 | -1.12 | -1.29 | 0.547 | 0.139 | -0.00641 | 0.181 | -0.487 | 0.0941 | 0.0845
35 | TTACCAAGGTGAACGGTCGTTGATGCACGCCTTG | 3.55 | 1.13 | 0.904 | 0.997 | -0.0425 | -0.818 | 0.693 | -0.752 | 2.03 | 1.31
36 | CGTCCAAGGTCATATGAGGTCAGTGAAGACAGAT | 3.84 | 0.668 | 0.114 | 4.65 | 7.23 | 9.26 | 6.07 | 2.7 | 5.34 | 5.47
37 | CCTACTGGGCCACTAAAGGTCATTGATTCAGTGA | 5.37 | 0.801 | 0.225 | 3.43 | 5.12 | 1.79 | 5.18 | 1.26 | 3.89 | 4.55
38 | CCTACTGGTCCAAGGTCATTGATCAGTCAAAGCA | 1.68 | -0.223 | -0.605 | 3.61 | 4.18 | 2.61 | 4.13 | 1.23 | 3.33 | 3.76
39 | AGCGAAAGGTCGAGGTGAGTATAGAGAAAGGGAA | 2.26 | 0.0948 | 0.386 | 1.75 | 2.52 | 0.259 | 3.19 | 0.743 | 4.03 | 2.64
40 | ATATGTAGGTTAGCTGGGGTCCTTCAGACTAGGC | 5.77 | 1.74 | 2.65 | 1.13 | 1.33 | 0.206 | 2.3 | 0.538 | 0.851 | 0.736
41 | CCTACTCGGCCAAAAAGGTCATTGATGCCGATAA | 2.03 | -0.62 | -0.0585 | 3.26 | 4.83 | 3.27 | 4.83 | 1.71 | 4.07 | 4.59
42 | AAAACAGGGTCATCGTAGGCCAGAGTACGCACAG | 5.24 | 4.19 | 2.83 | 6.6 | 5.51 | 0.625 | 5.95 | 0.959 | 4.44 | 3.68
43 | CCTAGTTGGTCAAGGTCACACCCGCTATAGGTAC | 3.67 | 0.989 | 0.599 | 3.09 | 3.95 | 2.06 | 4.02 | 1.87 | 4.12 | 4.39
44 | TGTATGAGGTTAAAGATCAGGGAACGTGGCGTCG | 1.99 | 0.959 | 0.628 | 1.78 | 2.38 | 0.249 | 3.55 | 1.35 | 2.49 | 1.35
45 | TCGCCTAGGTCATGGGCCAGTATACCACGCGAAC | 2.65 | 0.306 | -0.587 | 1.21 | 1.7 | -0.2 | 2.97 | -0.243 | 3.97 | 3.12
46 | ACTCGGATGACAAAGGTCAGAGCTACGCCAGTGA | 2.58 | 0.403 | 0.346 | 3.31 | 3.68 | 0.135 | 4.51 | 1.18 | 4.12 | 3.9
47 | CCTACTGGGCCTAAGGTCATTGATTCCAATGCTC | 3.86 | -0.629 | -0.793 | 2.07 | 3.7 | 1.98 | 3.54 | 0.174 | 3.15 | 3.54
48 | AGTCAAAGTTCATCTAGGTAACATAAGATATGCT | 3.9 | 1.75 | 1.67 | 2.88 | 5.28 | 6.9 | 4.2 | 1.96 | 4.94 | 3.71

From the supplement of paper PMC6555819
